Results published in PubChem BioAssay AID1508601 (ICCB-Longwood Screening Facility, Harvard Medical School, 2020).
Where “and” joins values, the source holds several entries; their conditions need not be identical. Identical values can stand only once. In all, about 5,700 compounds went through this assay and about 85 (1%) were called active. No stated cut-off is given here; in the data, active means p53-positive nuclei above about 36% (passing the limit was not always enough); inactive means the rest. For the sample, actives were picked, then their nearest neighbours and some compounds at random.

How the values were obtained:
[1] = p53 stabilisation in HPV-positive human cells, imaging, p53-positive nuclei imaging, 24 h, 48 h (AID 1508601); conditions: 24/48 h
[2] = target: Cellular tumor antigen p53 (Homo sapiens) (UniProt P04637); assay: as above; conditions: 24/48 h, stronger effect = higher value
Cellular tumor antigen p53 (Homo sapiens), sequence (P04637 whole entry, looked up): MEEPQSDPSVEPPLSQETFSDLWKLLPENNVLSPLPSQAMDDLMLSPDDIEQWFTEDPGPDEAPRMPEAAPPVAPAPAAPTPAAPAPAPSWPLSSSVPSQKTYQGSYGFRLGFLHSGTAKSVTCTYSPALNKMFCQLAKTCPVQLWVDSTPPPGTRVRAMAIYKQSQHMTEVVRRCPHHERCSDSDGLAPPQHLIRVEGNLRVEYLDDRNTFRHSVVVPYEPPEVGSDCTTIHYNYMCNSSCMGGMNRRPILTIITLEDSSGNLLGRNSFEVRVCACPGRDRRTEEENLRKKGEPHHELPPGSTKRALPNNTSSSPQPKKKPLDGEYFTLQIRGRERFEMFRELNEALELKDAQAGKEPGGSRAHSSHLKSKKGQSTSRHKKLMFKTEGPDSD

[3] = measured here: cell number at 24 h, Library stock concentration: 80 uM
[4] = measured here: cell number at 24 h, Library stock concentration: 400 uM
[5] = measured here: cell number at 24 h, Library stock concentration: 2 mM
[6] = measured here: cell number at 24 h, Library stock concentration: 3.33 mM
[7] = measured here: cell number at 24 h, Library stock concentration: 10 mM
[8] = measured here: cell number at 48 h, Library stock concentration: 80 uM
[9] = measured here: cell number at 48 h, Library stock concentration: 400 uM
[10] = measured here: cell number at 48 h, Library stock concentration: 2 mM
[11] = measured here: cell number at 48 h, Library stock concentration: 3.33 mM
[12] = measured here: cell number at 48 h, Library stock concentration: 10 mM
[13] = Library stock concentration: 80 uM
[14] = Library stock concentration: 400 uM
[15] = Library stock concentration: 2 mM
[16] = Library stock concentration: 3.33 mM
[17] = Library stock concentration: 10 mM
[18] = measured here: p53 positive nuclei at 24 h, Library stock concentration: 80 uM
[19] = measured here: p53 positive nuclei at 24 h, Library stock concentration: 400 uM
[20] = measured here: p53 positive nuclei at 24 h, Library stock concentration: 2 mM
[21] = measured here: p53 positive nuclei at 24 h, Library stock concentration: 3.33 mM
[22] = measured here: p53 positive nuclei at 24 h, Library stock concentration: 10 mM

With `CC(=O)N[C@@H](CC(C)C)C(=O)N1CCC(n2cc(C(C)(C)N)nn2)CC1` the nuclei count, normalised ([1]; measured here: cell number at 24 h, concentration not given here) was 104%, the nuclei count, normalised ([1]; measured here: cell number at 48 h, concentration not given here) was 109% and the p53-positive nuclei, normalised ([2]; concentration not given here) was -0.0832% (inactive). The p53-positive nuclei, normalised ([2]; measured here: p53 positive nuclei at 24 h, concentration not given here) was 0.155%.

With `Cc1nc(Nc2n[nH]c3c2CN(C(=O)NC(CN(C)C)c2ccccc2)C3(C)C)c2sccc2n1` (centres undefined) the nuclei count, normalised ([1]; measured here: cell number at 24 h, Library stock concentration: 46 uM) was 105%, the nuclei count, normalised [1, 3] was 95.1% and the nuclei count, normalised ([1]; measured here: cell number at 24 h, Library stock concentration: 278 uM) was 96.3%. The nuclei count, normalised [1, 4] was 85.6%, the nuclei count, normalised ([1]; measured here: cell number at 24 h, Library stock concentration: 1.67 mM) was 75.5% and the nuclei count, normalised [1, 5] was 66.2%. For the same compound, the nuclei count, normalised [1, 6] was 47.2%, the nuclei count, normalised [1, 7] was 45.2% and 45.1% and the nuclei count, normalised ([1]; measured here: cell number at 48 h, Library stock concentration: 46 uM) was 108%. It also gave a nuclei count, normalised [1, 8] of 96.4%, a nuclei count, normalised ([1]; measured here: cell number at 48 h, Library stock concentration: 278 uM) of 99.1% and a nuclei count, normalised [1, 9] of 92.2%. It also gave a nuclei count, normalised ([1]; measured here: cell number at 48 h, Library stock concentration: 1.67 mM) of 72.1%, a nuclei count, normalised [1, 10] of 63.4% and a nuclei count, normalised [1, 11] of 37.3%. For the same compound, the nuclei count, normalised [1, 12] was 32.4% and 35.1%, the p53-positive nuclei, normalised ([2]; Library stock concentration: 46 uM) was -0.184% (inactive) and the p53-positive nuclei, normalised [2, 13] was -0.159% (inactive). For the same compound, the p53-positive nuclei, normalised ([2]; Library stock concentration: 278 uM) was -0.101% (inactive), the p53-positive nuclei, normalised [2, 14] was -0.117% (inactive) and the p53-positive nuclei, normalised ([2]; Library stock concentration: 1.67 mM) was 0.691% (inactive). For the same compound, the p53-positive nuclei, normalised [2, 15] was 2.71% (inactive), the p53-positive nuclei, normalised [2, 16] was 69.1% (active) and the p53-positive nuclei, normalised [2, 17] was 18.9% (inactive) and 1.61% (inactive). It also gave a p53-positive nuclei, normalised ([2]; measured here: p53 positive nuclei at 24 h, Library stock concentration: 46 uM) of 0.116%, a p53-positive nuclei, normalised [2, 18] of -0.151% and a p53-positive nuclei, normalised ([2]; measured here: p53 positive nuclei at 24 h, Library stock concentration: 278 uM) of -0.0682%. The p53-positive nuclei, normalised [2, 19] was 0.0839%, the p53-positive nuclei, normalised ([2]; measured here: p53 positive nuclei at 24 h, Library stock concentration: 1.67 mM) was 1.31% and the p53-positive nuclei, normalised [2, 20] was 2.05%. For the same compound, the p53-positive nuclei, normalised [2, 21] was 6.89% and the p53-positive nuclei, normalised [2, 22] was 1.74% and 0.752%.

For `CC(C)CC(=O)Nc1n[nH]c2c1CN(C(=O)C1CCN(C)CC1)C2(C)C`, the nuclei count, normalised [1, 3] was 90.1%, the nuclei count, normalised [1, 4] was 79.8% and the nuclei count, normalised [1, 5] was 61%. It also gave a nuclei count, normalised [1, 6] of 45.9%, a nuclei count, normalised [1, 7] of 39.3% and a nuclei count, normalised [1, 8] of 91.5%. The nuclei count, normalised [1, 9] was 71.9%, the nuclei count, normalised [1, 10] was 44.9% and the nuclei count, normalised [1, 11] was 31.6%. The nuclei count, normalised [1, 12] was 23.2%, the p53-positive nuclei, normalised [2, 13] was -0.0742% (inactive) and the p53-positive nuclei, normalised [2, 14] was 0.409% (inactive). The p53-positive nuclei, normalised [2, 15] was 5.57% (inactive), the p53-positive nuclei, normalised [2, 16] was 45.4% (inactive) and the p53-positive nuclei, normalised [2, 17] was 3.79% (inactive). It also gave a p53-positive nuclei, normalised [2, 18] of -0.129%, a p53-positive nuclei, normalised [2, 19] of 0.453% and a p53-positive nuclei, normalised [2, 20] of 0.779%. For the same compound, the p53-positive nuclei, normalised [2, 21] was 13.5% and the p53-positive nuclei, normalised [2, 22] was 0.472%.

For `CCC(=O)O[C@@]1(C(=O)CCl)C(C)C[C@H]2[C@@H]3CC(F)C4=CC(=O)C=C[C@]4(C)[C@]3(F)C(O)C[C@@]21C` (some centres undefined), the nuclei count, normalised [1, 6] was 104%, the nuclei count, normalised [1, 11] was 97.5% and the p53-positive nuclei, normalised [2, 16] was -0.166% (inactive). The p53-positive nuclei, normalised [2, 21] was -0.278%.

For `CCCCCOC(=O)Nc1nc(=O)n(C2OC(C)C(O)C2O)cc1F` (centres undefined), the nuclei count, normalised [1, 6] was 99.3%, the nuclei count, normalised [1, 11] was 102% and the p53-positive nuclei, normalised [2, 16] was -0.587% (inactive). It also gave a p53-positive nuclei, normalised [2, 21] of -0.329%.

Compound `CCCCN(Cc1ccc(C(=O)NO)cc1)C(=O)Nc1ccccc1` has a nuclei count, normalised [1, 3] of 103%, a nuclei count, normalised [1, 4] of 99.5% and a nuclei count, normalised [1, 5] of 114%. For the same compound, the nuclei count, normalised [1, 6] was 118%, the nuclei count, normalised [1, 7] was 74.8% and the nuclei count, normalised [1, 8] was 109%. The nuclei count, normalised [1, 9] was 101%, the nuclei count, normalised [1, 10] was 99.5% and the nuclei count, normalised [1, 11] was 90.2%. The nuclei count, normalised [1, 12] was 67.8%, the p53-positive nuclei, normalised [2, 13] was -0.143% (inactive) and the p53-positive nuclei, normalised [2, 14] was 0.163% (inactive). For the same compound, the p53-positive nuclei, normalised [2, 15] was 0.295% (inactive), the p53-positive nuclei, normalised [2, 16] was 0.281% (inactive) and the p53-positive nuclei, normalised [2, 17] was 5.72% (inactive). The p53-positive nuclei, normalised [2, 18] was -0.0551%, the p53-positive nuclei, normalised [2, 19] was -0.12% and the p53-positive nuclei, normalised [2, 20] was 0.226%. It also gave a p53-positive nuclei, normalised [2, 21] of 0.149% and a p53-positive nuclei, normalised [2, 22] of 13.7%.

`COc1ccc(Cn2ccc3ccc(C(=O)NO)cc32)cc1` gave a nuclei count, normalised [1, 3] of 107%, a nuclei count, normalised [1, 4] of 107% and a nuclei count, normalised [1, 5] of 105%. For the same compound, the nuclei count, normalised [1, 6] was 105%, the nuclei count, normalised [1, 7] was 101% and the nuclei count, normalised [1, 8] was 107%. For the same compound, the nuclei count, normalised [1, 9] was 99.6%, the nuclei count, normalised [1, 10] was 98.8% and the nuclei count, normalised [1, 11] was 88.9%. For the same compound, the nuclei count, normalised [1, 12] was 95.1%, the p53-positive nuclei, normalised [2, 13] was -0.106% (inactive) and the p53-positive nuclei, normalised [2, 14] was -0.0148% (inactive). The p53-positive nuclei, normalised [2, 15] was -0.164% (inactive), the p53-positive nuclei, normalised [2, 16] was 0.097% (inactive) and the p53-positive nuclei, normalised [2, 17] was -0.0788% (inactive). For the same compound, the p53-positive nuclei, normalised [2, 18] was -0.0424%, the p53-positive nuclei, normalised [2, 19] was -0.00427% and the p53-positive nuclei, normalised [2, 20] was 0.00889%. The p53-positive nuclei, normalised [2, 21] was -0.209% and the p53-positive nuclei, normalised [2, 22] was 0.0845%.
